# Measured values published in ChEMBL document CHEMBL4513146, “CO-ADD screening of Karazin Kharkiv National University (Ukraine) compounds”.
# Results with a measured potency or affinity are listed apart.
# Legend:
# Staphylococcus aureus = conditions: Concentration 32 ug.mL-1;; ASSAY_TEST Inhibition of Bacterial Growth; detection method Absorption (OD600); MEDIA CAMHB; plate type 384well; NBS; CORNING #3640; time 18 hr
# Escherichia coli = conditions: Concentration 32 ug.mL-1;; ASSAY_TEST Inhibition of Bacterial Growth; detection method Absorption (OD600); MEDIA CAMHB; plate type 384well; NBS; CORNING #3640; time 18 hr
SMILES,Inhibition (Staphylococcus aureus) [%],Inhibition (Escherichia coli) [%]
O=C(CCc1nnc2c(N3CCCCC3)nc3ccccc3n12)NCc1ccc2c(c1)OCO2,17.67,2.95
Cc1ccc(C)c(NC(=O)Cn2nc3n(C)c(=O)c4c(c(-c5ccccc5)cn4C)n3c2=O)c1,-4.46,-19.92
Cc1ccc(-c2cc3c4nn(CC(=O)NCc5ccccc5Cl)c(=O)n4ccn3n2)cc1C,0.72,0.46
COc1cccc(Oc2nccn3c(=O)n(CC(=O)NCc4ccccc4Cl)nc23)c1,11.84,2.87
COc1ccc(CN(c2cc(C)cc(C)c2)S(=O)(=O)c2cccn3cnnc23)cc1F,-10.31,-13.2
